Source: PubChem BioAssay (Tox21)
Inconclusive results are not listed. Calls of active or inactive are those of the source. Unless noted, calls follow the shape of the dose curve; as a rule, active = well fitted curve in the direction sought with a large enough effect in the repeat runs; inconclusive = weak or mixed curves; inactive = no such curve, though single readings can be large; an effect the other way counts as inactive or inconclusive.

Legend:
[1] = qHTS assay to identify small molecule agonists of the RXR signaling pathway - cell viability counter screen (AID 1159529); also: nearly all actives have a fitted effect of over 50% in size; also: potency is read from the fitted curve at half-maximal effect;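 as to activity change, negative = cytotoxicity: HEK 293T cells carrying an RXR-alpha UAS beta-lactamase reporter; series mostly up to about 77 µM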
Summary of the method: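 Steps: seed RXR-alpha-UAS-bla HEK 293T cells in assay medium containing 2% charcoal-stripped FBS; incubate 5 hr; add compounds in DMSO; incubate 16 hr at 37 C; after the bla read, add CellTiter-Glo and read luminescence at 30 min.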

[2] = qHTS assay to identify small molecule antagonists of the retinoid acid receptor (RAR) signaling pathway - cell viability counter screen (AID 1159551); also: nearly all actives have a fitted effect of over 35% in size
Summary of the method: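 Retinol-stimulated (1 uM final) C3RL4 cells, compound 6 h, 37 C; readout CellTiter-Glo luminescence (ATP) after 30 min RT incubation.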

[3] = qHTS assay to identify small molecule antagonists of the retinoic acid receptor (RAR) signaling pathway (AID 1159552; also: nearly all actives have a fitted effect of over 50% in size)
Summary of the method: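 Retinol at 1 uM final stimulated RARE-luciferase expression in C3RL4 cells exposed to test compounds for 6 hr at 37 C. Reduced luminescence, read 30 min after detection reagent, indicated pathway antagonism.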

[4] = qHTS assay to identify small molecule agonists of the retinoic acid receptor (RAR) signaling pathway (AID 1159553)
Summary of the method: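 Reporter readout comes from luciferase under RARE control in C3RL4 cells; compound exposure lasts 6 hr at 37 C in 5% CO2, and luminescence is recorded following a 30 min room-temperature incubation with reagent.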

[5] = qHTS assay to identify small molecule antagonists of the estrogen related receptor (ERR) signaling pathway from Tox21 library - cell viability counter screen (AID 1224834); also: nearly all actives have a fitted effect of over 30% in size; also: potency is read from the fitted curve at half-maximal effect
Summary of the method: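 After 17.5 h of compound exposure at 37 C, ERR cells are incubated with CellTiter-Fluor for 30 min and fluorescence intensity serves as the viability measure.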

[6] = biological target: Luciferin 4-monooxygenase (Photinus pyralis) (UniProt P08659); assay: qHTS assay to identify small molecule inhibitors of firefly luciferase (AID 1224835); also: series mostly up to about 120 µM; nearly all actives have a fitted effect of over 25% in size
Summary of the method: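 Biochemical qHTS: compounds run as interplate titrations against purified firefly enzyme, with D-luciferin and ATP each at its KM concentration. Light output recorded by CCD imaging.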

[7] = qHTS assay to identify small molecule agonists of the constitutive androstane receptor (CAR) signaling pathway - cell viability counter screen (AID 1224836); also: nearly all actives have a fitted effect of over 45% in size; also: potency is read from the fitted curve at half-maximal effect; as to viability change, negative = cytotoxic: series mostly up to about 92 µM
Summary of the method: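 Cells were seeded and incubated 4 hrs. Compounds were added across 15 concentrations together with PK11195 at 0.75 uM final. Plates were incubated 23 hrs at 37 C. CellTiter-Fluor was added and fluorescence measured.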

[8] = qHTS assay to identify small molecule antagonists of the constitutive androstane receptor (CAR) signaling pathway - cell viability counter screen (AID 1224837); also: nearly all actives have a fitted effect of over 45% in size; also: potency is read from the fitted curve at half-maximal effect; as to activity change, negative = cytotoxicity: series mostly up to about 92 µM
Summary of the method: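 Counter screen run in HepG2-CYP2B6-hCAR cells: 4 hr settle, compound titration (15 concentrations) with 50 nM CITCO, 23 hr at 37 C/5% CO2, CellTiter-Fluor fluorescence.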

[9] = qHTS assay to identify small molecule antagonists of the estrogen related receptor signaling pathway with the pleiotropic PPARgamma coactivator (PGC) from Tox21 10K library - cell viability counter screen (AID 1224840; active = well fitted cell-killing curve with a large enough effect in the repeat runs, not every such curve was filed as active; also: nearly all actives have a fitted effect of over 40% in size)
Summary of the method: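 Following seeding of 2,000 PGC/ERR cells/well and 6 hours' incubation, test compounds were delivered in DMSO. The plates then sat 17.5 hours at 37 C before a fluorogenic live-cell protease reagent (CellTiter-Fluor) was read after 30 min.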

[10] = biological target: Thyrotropin receptor (Homo sapiens) (UniProt P16473); assay: qHTS assay to identify small molecule agonists of the thyroid stimulating hormone receptor (TSHR) signaling pathway (AID 1224843; calls by dose curve; also: nearly all actives have a fitted effect of over 45% in size)
Summary of the method: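 TSHR-HEK293 cells in agonist mode, 30 min room-temperature step, then cAMP measured by competitive HTRF (cAMP-d2 with anti-cAMP cryptate) after 1 h at room temperature. Tested at 15 concentrations in triplicate.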

[11] = biological target: Nuclear receptor subfamily 1 group I member 3 (Homo sapiens) (UniProt Q14994); assay: qHTS assay to identify small molecule antagonists of the constitutive androstane receptor (CAR) signaling pathway (AID 1224838);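 also: HepG2 cells stably expressing hCAR with CYP2B6 luciferase reporter stimulated by CITCO; nearly all actives have a fitted effect of over 40% in size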; also: potency is read from the fitted curve at half-maximal effect
Summary of the method: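 Cell line: HepG2 double-stable for hCAR and CYP2B6-2.2kb reporter. Agonist: CITCO, 50 nM final. Compounds: 15 concentrations, 24 h, 37 C. Detection: ONE-Glo luminescence.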

[12] = biological target: Nuclear receptor subfamily 1 group I member 3 (Homo sapiens) (UniProt Q14994); assay: qHTS assay to identify small molecule agonists of the constitutive androstane receptor (CAR) signaling pathway (AID 1224839);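 also: HepG2 cells stably carrying human CAR and a CYP2B6 luciferase reporter; series mostly up to about 92 µM; nearly all actives have a fitted effect of over 15% in size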
Summary of the method: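 Cells were plated and incubated 4 hrs, then dosed with compounds at 15 concentrations. PK11195 was added to 0.75 uM final. After 24 hrs at 37 C, luciferase luminescence was measured.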

[13] = qHTS assay to identify small molecule antagonists of the estrogen related receptor signaling pathway with the pleiotropic PPARgamma coactivator (PGC) from Tox21 10K library (AID 1224841; call rule not given here; also: actives are mostly falling curves and most rising ones were filed inactive; nearly all actives have a fitted effect of over 50% in size; also: potency is read from the fitted curve at half-maximal effect; as to activity, negative = inhibition: series mostly up to about 92 µM)
Summary of the method: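 qHTS antagonist format: PGC/ERR cells, 2k/well, compound in DMSO by pin transfer after 6 h attachment, 18 h treatment at 37 C, One-Glo luminescence read at 30 min.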

[14] = qHTS assay to identify small molecule agonists of the estrogen related receptor signaling pathway with the pleiotropic PPARgamma coactivator (PGC) from Tox21 10K library (AID 1224842); also: nearly all actives have a fitted effect of over 15% in size
Summary of the method: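 PGC/ERR reporter cell line, 2,000 cells per well, incubated 6 h at 37 C before 23 nL compound in DMSO was added. After 18 h at 37 C, One-Glo luminescence read following 30 min at room temperature.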

[15] = qHTS assay to identify small molecule antagonists of the estrogen related receptor (ERR) signaling pathway - cell viability counter screen (AID 1224818); also: series mostly up to about 46 µM
Summary of the method: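 After a 6 h pre-incubation, ERR cells were dosed by pin tool with compounds, positive/negative controls or DMSO alone. Following 17.5 h at 37 C and 30 min with CellTiter-Fluor, fluorescence was recorded.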

[16] = qHTS assay to identify small molecule antagonists of the estrogen related receptor signaling pathway with the pleiotropic PPARgamma coactivator (PGC) cell viability counter screen (AID 1224822; also: series mostly up to about 46 µM)
Summary of the method: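 PGC/ERR cells were plated at 2,000 per well and allowed 6 h to settle before compound addition. Following 17.5 h at 37 C, CellTiter-Fluor reagent was added and fluorescence was read 30 min later.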

[17] = qHTS assay to identify small molecule agonists of the estrogen related receptor (ERR) signaling pathway (AID 1224820)
Summary of the method: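 Cells: ERR line from NTP, 2,000/well. Pre-incubation 6 h, 37 C/5% CO2. Compound (DMSO) pin transfer, 18 h 37 C. One-Glo, 30 min RT, luminescence.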

[18] = qHTS assay to identify small molecule agonists of the estrogen related receptor signaling pathway with the pleiotropic PPARgamma coactivator (PGC) (AID 1224823)
Summary of the method: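 Steps: plate PGC/ERR cells at 2,000 cells/well; incubate 6 h, 37 C/5% CO2; pin-transfer compounds (DMSO); incubate 18 h, 37 C; add One-Glo; 30 min RT; read luminescence.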
% is scaled to controls: 0 for no effect and ±100 for the full control effect.

Sequence of Luciferin 4-monooxygenase (Photinus pyralis) (P08659 whole entry, looked up): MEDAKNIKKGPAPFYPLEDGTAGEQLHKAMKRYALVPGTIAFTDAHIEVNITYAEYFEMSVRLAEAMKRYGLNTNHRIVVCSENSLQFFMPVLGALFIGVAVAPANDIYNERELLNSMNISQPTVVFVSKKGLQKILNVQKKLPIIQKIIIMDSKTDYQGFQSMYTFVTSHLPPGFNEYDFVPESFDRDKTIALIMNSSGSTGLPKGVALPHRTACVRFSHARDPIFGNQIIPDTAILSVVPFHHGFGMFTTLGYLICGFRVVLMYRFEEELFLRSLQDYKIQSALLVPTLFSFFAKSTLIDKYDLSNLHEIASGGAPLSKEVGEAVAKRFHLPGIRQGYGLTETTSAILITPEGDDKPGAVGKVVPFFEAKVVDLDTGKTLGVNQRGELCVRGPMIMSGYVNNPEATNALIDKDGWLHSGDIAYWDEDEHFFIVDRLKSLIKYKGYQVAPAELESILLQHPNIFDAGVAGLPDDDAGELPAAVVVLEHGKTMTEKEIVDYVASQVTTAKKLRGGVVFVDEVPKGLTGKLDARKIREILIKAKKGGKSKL
Sequence of Nuclear receptor subfamily 1 group I member 3 (Homo sapiens) (Q14994 whole entry, looked up): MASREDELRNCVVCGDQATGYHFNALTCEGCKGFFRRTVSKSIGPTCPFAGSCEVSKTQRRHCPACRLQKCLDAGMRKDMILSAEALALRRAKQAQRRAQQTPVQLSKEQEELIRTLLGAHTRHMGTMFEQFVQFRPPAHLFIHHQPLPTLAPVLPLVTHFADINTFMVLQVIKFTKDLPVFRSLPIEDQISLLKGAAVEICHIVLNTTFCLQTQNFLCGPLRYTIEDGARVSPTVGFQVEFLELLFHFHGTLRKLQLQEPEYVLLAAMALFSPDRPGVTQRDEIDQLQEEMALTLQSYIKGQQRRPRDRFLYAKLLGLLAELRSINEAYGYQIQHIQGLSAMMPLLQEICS
Sequence of Thyrotropin receptor (Homo sapiens) (P16473 whole entry, looked up): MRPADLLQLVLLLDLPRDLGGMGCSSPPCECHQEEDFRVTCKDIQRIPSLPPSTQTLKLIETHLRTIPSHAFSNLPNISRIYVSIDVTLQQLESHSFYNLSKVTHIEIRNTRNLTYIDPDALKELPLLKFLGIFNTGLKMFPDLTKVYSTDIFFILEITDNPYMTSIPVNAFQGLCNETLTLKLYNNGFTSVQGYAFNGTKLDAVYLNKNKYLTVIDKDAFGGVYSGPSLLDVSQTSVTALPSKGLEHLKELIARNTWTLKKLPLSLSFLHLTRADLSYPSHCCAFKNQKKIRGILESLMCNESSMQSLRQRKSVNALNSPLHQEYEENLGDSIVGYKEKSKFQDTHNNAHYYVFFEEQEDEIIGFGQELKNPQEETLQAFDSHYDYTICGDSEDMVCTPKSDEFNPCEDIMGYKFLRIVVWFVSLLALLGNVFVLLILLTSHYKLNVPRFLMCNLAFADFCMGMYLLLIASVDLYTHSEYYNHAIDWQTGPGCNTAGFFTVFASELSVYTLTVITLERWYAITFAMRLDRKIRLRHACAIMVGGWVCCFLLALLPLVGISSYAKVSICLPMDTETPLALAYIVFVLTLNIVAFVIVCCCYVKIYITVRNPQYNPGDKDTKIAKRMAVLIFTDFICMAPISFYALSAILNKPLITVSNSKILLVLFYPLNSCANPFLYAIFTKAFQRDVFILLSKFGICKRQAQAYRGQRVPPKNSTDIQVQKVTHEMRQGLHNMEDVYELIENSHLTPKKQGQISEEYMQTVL

OCCC1CCCCN1 (configuration not stated)
inactive: Potency [1] | Potency [2] | Potency [3] | Potency [4] | Potency [5] | Potency [6] | Potency [7] | Potency [8] | Potency [9] | Potency [10]

CCOc1ccc(NC(=O)CC(C)=O)cc1
inactive: Potency [1] | Potency [2] | Potency [3] | Potency [4] | Potency [5] | Potency [6] | Potency [7] | Potency [8] | Potency [11] | Potency [12] | Potency [9] | Potency [13] | Potency [14]

O=C(O)/C=C/c1cnc[nH]1
inactive: Potency [1] | Potency [2] | Potency [3] | Potency [4] | outcome [15] | outcome [16] | Potency [5] | Potency [6] | Potency [7] | Potency [8] | Potency [11] | Potency [12] | Potency [9] | Potency [10]

CCN(CC)C(C)CN1c2ccccc2Sc2ccccc21 (configuration not stated)
inactive: Potency [1] | Potency [2] | Potency [3] | Potency [4] | outcome [15] | Potency [6] | Potency [7] | Potency [8] | Potency [12] | Potency [10]

O=C(Nc1ccccc1)OCC(CN1CCCCC1)OC(=O)Nc1ccccc1 (configuration not stated)
inactive: Potency [1] | Potency [2] | Potency [3] | Potency [4] | Potency [5] | Potency [6] | Potency [7] | Potency [8] | Potency [11] | Potency [12] | Potency [9] | Potency [10]

CN1CCN(C2=Nc3cc(Cl)ccc3Nc3ccccc32)CC1
inactive: Potency [1] | Potency [2] | Potency [3] | Potency [4] | outcome [15] | Potency [6] | Potency [11] | Potency [10]
active: Potency [5] 26.6 µM

CCCCCCCCCC(=O)OCC
inactive: Potency [1] | Potency [2] | Potency [3] | Potency [4] | Potency [5] | Potency [6] | Potency [7] | Potency [8] | Potency [12] | Potency [9] | Potency [10]

O=CNc1ccccc1
inactive: Potency [1] | Potency [2] | Potency [3] | Potency [4] | Potency [5] | Potency [6] | Potency [7] | Potency [8] | Potency [11] | Potency [12] | Potency [9] | Potency [13] | Potency [14]

CN(C)CCCNCCCN
inactive: Potency [2] | Potency [3] | Potency [4] | Potency [5] | Potency [6] | Potency [7] | Potency [8] | Potency [11] | Potency [12] | Potency [10]
active: Potency [1] 48.8 µM

NCCCN(CCO)CCO
inactive: Potency [1] | Potency [2] | Potency [3] | Potency [4] | Potency [5] | Potency [6] | Potency [7] | Potency [8] | Potency [11] | Potency [12] | Potency [9] | Potency [10]

CCCCCCCCCCCCCCCC(=O)OC/C=C(C)/C=C/C=C(C)/C=C/C1=C(C)CCCC1(C)C
inactive: Potency [1] | Potency [2] | Potency [3] | Potency [4] | Potency [5] | Potency [6] | Potency [7] | Potency [8] | Potency [11] | Potency [12] | Potency [9] | Potency [10]

O=[N+]([O-])c1cc[n+]([O-])cc1
inactive: Potency [1] | Potency [2] | Potency [3] | Potency [4] | Potency [5] | Potency [6] | Potency [12]
active: Potency [7] 30.6 µM | Potency [8] 30.6 µM | Potency [11] 43.3 µM

O=C(C(=O)c1ccc(Br)cc1)c1ccc(Br)cc1
inactive: activity change, negative = cytotoxicity [1] 5.23% [at 15.8 µM] | activity change, negative = cytotoxicity [2] 1.34% [at 19 µM] | activity, negative = inhibition [3] 45.5% [at 19 µM] | Potency [4] | viability change, negative = cytotoxic [5] -1.64% [at 19 µM] | activity change, negative = inhibition [6] 1.95% [at 23.6 µM] | viability change, negative = cytotoxic [7] 3.05% [at 19 µM] | activity change, negative = cytotoxicity [8] -2.27% [at 19 µM] | activity, negative = inhibition [11] 0.195% [at 19 µM] | activation [12] 2.8% [at 19 µM] | viability change, negative = cytotoxic [9] 3.02% [at 19 µM] | activation [14] 2.38% [at 19 µM] | activation [10] 3.26% [at 19 µM]

C=Cc1c(C)c2cc3[nH]c(cc4nc(cc5nc(cc1[nH]2)C(C)=C5CCC(=O)O)C(CCC(=O)O)=C4C)c(C)c3C=C
active: Potency [5] 23.7 µM
inactive: Potency [1] | Potency [2] | Potency [3] | Potency [4] | outcome [17] | outcome [18] | Potency [6] | Potency [11] | Potency [12] | Potency [9] | Potency [13] | Potency [14]

Nc1nc(N)c2nc(CNc3ccc(C(=O)N[C@@H](CCC(=O)O)C(=O)O)cc3)cnc2n1
active: Potency [13] 0.114 µM
inactive: Potency [1] | Potency [2] | Potency [3] | Potency [4] | Potency [5] | Potency [6] | Potency [7] | Potency [8] | Potency [12] | Potency [9] | Potency [14] | Potency [10]

ClC(Cl)(Cl)c1ccc(C(Cl)(Cl)Cl)cc1
inactive: Potency [1] | Potency [2] | Potency [3] | Potency [4] | Potency [5] | Potency [6] | Potency [7] | Potency [8] | Potency [11] | Potency [12] | Potency [9] | Potency [10]

CCOc1nc2cccc(C(=O)O)c2n1Cc1ccc(-c2ccccc2-c2nn[nH]n2)cc1
inactive: Potency [1] | Potency [2] | Potency [3] | Potency [4] | Potency [5] | Potency [6] | Potency [7] | Potency [8] | Potency [11] | Potency [12] | Potency [9] | Potency [13] | Potency [10]

CCOc1cc(OCC)c(C(=O)CCC(=O)O)cc1OCC
inactive: Potency [1] | Potency [2] | Potency [3] | Potency [4] | Potency [5] | Potency [6] | Potency [7] | Potency [8] | Potency [11] | Potency [12] | Potency [9]

CC(=O)/C=C/C1C(C)=CCCC1(C)C (configuration not stated)
inactive: Potency [1] | Potency [2] | Potency [3] | Potency [4] | Potency [5] | Potency [6] | Potency [7] | Potency [8] | Potency [9]

CC(C)(C)c1cc(CCC(=O)OCC(COC(=O)CCc2cc(C(C)(C)C)c(O)c(C(C)(C)C)c2)(COC(=O)CCc2cc(C(C)(C)C)c(O)c(C(C)(C)C)c2)COC(=O)CCc2cc(C(C)(C)C)c(O)c(C(C)(C)C)c2)cc(C(C)(C)C)c1O
inactive: Potency [1] | Potency [2] | Potency [3] | Potency [4] | Potency [5] | Potency [6] | Potency [7] | Potency [8] | Potency [12] | Potency [9] | Potency [10]
